Each compound was assayed against Glucose transporter (Leishmania mexicana) (UniProt O61059) (assay: ST_JUDE_LEISH: Cytotoxicity at 2uM final concentration against transgenic Leishmania Mexicana promastigotes LmGT2 that are glucose transport deficient and complemented with the L. Mexicana glucose transporter 2. Activity is measured by DNA content using SYBR green in vitro).
Assay type: functional

| SMILES | inhibition |
| --- | --- |
| CCCc1cn2c3c(cc(C(=O)N[C@@H](Cc4ccccc4)[C@H](O)CNC4CCCCC4)cc13)N(CC)S(=O)(=O)CC2 | -0.79% |
| COc1cccc2c(NN=Cc3cccc(Cl)c3)ccnc12 | 1.77% |
| Cc1[nH]c(C)c(-c2ccc(OCCn3cnc(Cl)c3Cl)cc2)c(=O)c1Br | -0.52% |
| O=C(Nc1cc2cc(-c3ccc(CN4CCCCC4)cc3)ccc2n2cnnc12)NC1CCCC1 | 3.67% |
| CN1CCN(c2ccc(Cl)cc2NC(=O)C2COc3ccccc3O2)CC1 (stereo not given) | -1.34% |
| COc1ccc(C(=O)N2CCC(C(=O)NC(C)c3ccc(-n4ccnc4)cc3)CC2)c2ccccc12 (stereo not given) | -0.59% |
| Fc1ccc(-c2cc(NCCCn3ccnc3)nc(-c3cccnc3)n2)cc1 | 2.67% |
| O=C(Nc1ccc(N2CCCN(Cc3cccc(F)c3)CC2)cc1)c1cccs1 | -3.03% |
| NCC1CCCN1Cc1ccc(-c2ccc(-c3nc4cc(C(F)(F)F)ccc4[nH]3)s2)cc1 (stereo not given) | -0.19% |
| Cc1ccc(Sc2ccc(NC(=O)CN3CCN(C(=O)c4ccco4)CC3)cc2)cc1C | 6.7% |
| OCCN1CCN(C2Cc3ccc(F)cc3Sc3ccc(Cl)cc32)CC1 (stereo not given) | 0.59% |
| Cc1cc(S(=O)(=O)N2CCCCC(c3ccc(C(F)(F)F)cc3)=N2)c(Cl)cc1Cl | -1.4% |
| O=C(N/N=C/c1nc2ccccc2[nH]1)c1cccc([N+](=O)[O-])c1 | 0.25% |
| CCN(CCCN1CCCCC1)c1cc(C)nc(Nc2ccc(C)cc2C(F)(F)F)n1 | -1.54% |
| OC(CNCc1ccccc1OCc1ccccc1)c1cc(C(F)(F)F)cc(C(F)(F)F)c1 (stereo not given) | 4.23% |
| Cn1ncc2c3c(CCN4CCC(NCc5cc6c(cn5)OCCO6)CC4)c(Cl)cnc3ccc21 | -0.85% |
| CCn1c(-c2nonc2N)nc2c(-c3cccc(NC(=O)Nc4cccc(Cl)c4)c3)ncc(OCCCN)c21 | 2.75% |
| O=C1c2ccccc2-n2c1nc1ccccc1c2=O | -3.28% |
| Oc1cc(NCCCNC2CCc3c(Cl)cc(Cl)cc32)nc2ccccc12 (stereo not given) | 3.08% |
| O=C(Nc1cccc(F)c1)NC1CCN(c2ccnc3cc(Cl)ccc23)C1 (stereo not given) | 4.22% |

| SMILES | inhibition |
| --- | --- |
| CCCC(C)NC[C@@H](O)[C@H](Cc1ccccc1)NC(=O)c1cc(C2CCCC2)cc(N2CCCCS2(=O)=O)c1 (stereo not given in full) | 2.98% |
| Cc1cccc2nc(-c3ccc(-c4ccc(NC(=O)NCc5cccc(F)c5)cc4)s3)[nH]c12 | 5.43% |
| c1ccc(-n2cncn2)cc1 | 4.67% |
| Cc1cccc2nc(O)c([N+](=O)[O-])c(O)c12 | 2.14% |
| CCc1c(C)nc(-n2nc(C)cc2NC(=O)CCc2ccccc2)[nH]c1=O | 2.86% |
| CC(=O)c1cccc2[nH]c(C(=O)NC3CCC(CCN4CCc5ccc(C#N)cc5C4)CC3)cc12 (stereo not given) | 2.51% |
| Cc1ccccc1Nc1nc(Nc2ccccc2)c2ccccc2n1 | 13% |
| CC(C)C[C@H](NC(=O)c1cc2ccccc2s1)C(=O)N[C@H]1CCN(Cc2ccc(OCCCN(C)C)c(Cl)c2)C1 | 1.32% |
| CC(=NO)C1=C(O)C(c2ccccc2)N(c2ccccc2)C1=O (stereo not given) | 1.72% |
| CC(=O)Nc1ccc(Nc2cc(C)nc(Nc3ccc(NC(C)=O)cc3)n2)cc1 | 2.71% |
| OC(CNc1ccnc(Nc2cccc(Cl)c2)n1)c1cccc(F)c1 (stereo not given) | -3.09% |
| CCN(CC)/C(=N/C(=N)Nc1ccc(Cl)c(Cl)c1)NCCCCCCN/C(=N\C(=N)Nc1ccc(Cl)c(Cl)c1)N(CC)CC | -1.49% |
| CCCCCCn1c(Sc2ccc(C#N)c([N+](=O)[O-])c2)nnc1-c1cccs1 | -0.09% |
| COc1ccc(Nc2nccc(NCC(O)c3cccc(C(F)(F)F)c3)n2)cc1 (stereo not given) | -1.44% |
| COc1ccc(-c2ccc(NC(=O)c3ccc(Cl)cc3)cc2)cc1CN1CCCN(C)CC1 | 5.6% |
| Cc1cccc2nc(-c3ccc(-c4cccc(NC(=O)NCc5cccc(F)c5)c4)s3)[nH]c12 | -1.14% |
| CCNc1cc(C(=O)N[C@@H](Cc2cccc(F)c2)[C@H](O)CNC(C)CCCC(C)C)cc(N2CCCCS2(=O)=O)c1 (stereo not given in full) | 1.42% |
| CCOc1ccc2c(=NN=Cc3cccc(OC)c3OC)cc(C)[nH]c2c1 | 6% |
| C=CCc1cccc(OC)c1OCCCON1C(=N)N=C(N)NC1(C)C | 0.43% |
| CC[C@@]1(O)C(=O)OCc2c1cc1n(c2=O)Cc2c-1nc1cc3c(cc1c2CN1CCN(C)CC1)OCCO3 | 3.83% |
